# Results as given in PubChem BioAssay (NCATS).
# Calls of active or inactive are those of the source. Calls follow the shape of the dose curve; as a rule, active = well fitted curve in the direction sought with a large enough effect; inconclusive = small, poorly fitted or top-dose-only effect, or effect the other way, or another doubt; inactive = no such curve, though single readings can be large or run the other way.
# Assay: Inducers of the Endoplasmic Reticulum Stress Response (ERSR) in human glioma: Validation (AID 504836)
# Settings: human glioma cells, ER stress response reporter; series mostly up to 38.3 µM
# Summary of the method: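 Stably transfected U87-MG human glioma cells carrying a GRP78-based luminescent sensor were seeded at 1000 cells/well, pin-dosed with compounds and incubated 16 h. Luciferase reagent was then added, and end-point luminescence was read after 10 min at room temperature.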
row,Compound,outcome
1,COc1ccccc1OCCNCC(O)COc1cccc2[nH]c3ccccc3c12 (centres undefined),inactive
2,CN(C)C(=O)C(CCN1CCC(O)(c2ccc(Cl)cc2)CC1)(c1ccccc1)c1ccccc1,inactive
3,CC(C)NCC(O)c1ccc(O)c(O)c1 (centres undefined),inactive
4,O=C(C1CCCCC1)N1CC(=O)N2CCc3ccccc3C2C1 (centres undefined),inactive
5,CC(C)C(=O)Nc1ccc([N+](=O)[O-])c(C(F)(F)F)c1,inactive
6,Oc1ccc(C2CNCCc3c2cc(O)c(O)c3Cl)cc1 (centres undefined),inactive
7,Nc1nnc(-c2cccc(Cl)c2Cl)c(N)n1,inactive
8,NNc1nncc2ccccc12,inactive
9,CN(C)[C@@H]1C(=O)C(C(N)=O)=C(O)[C@@]2(O)C(=O)C3=C(O)c4c(O)ccc(Cl)c4[C@@H](O)[C@H]3C[C@@H]12,inactive
10,CCN(CC)C(=S)SSC(=S)N(CC)CC,inactive
11,Nc1nc2c(ncn2COC(CO)CO)c(=O)[nH]1,inactive
12,O=NN(CCCl)C(=O)NCCCl,inactive
13,CC[N+](C)(C)c1cccc(O)c1,inactive
14,NS(=O)(=O)c1cc2c(cc1Cl)NC=NS2(=O)=O,inactive
15,CCOC(=O)C1=C(C)NC(C)=C(C(=O)OC)C1c1cccc(Cl)c1Cl (centres undefined),inactive
16,N[C@@H]1CONC1=O,inactive
17,CCN(CC)CCOC(=O)C1(C2CCCCC2)CCCCC1,inactive

row,Compound,outcome
1,CC(C)NCC(O)COc1cccc2[nH]ccc12 (centres undefined),inactive
2,CC(=O)[C@]1(O)Cc2c(O)c3c(c(O)c2[C@@H](O[C@H]2C[C@H](N)[C@H](O)[C@H](C)O2)C1)C(=O)c1ccccc1C3=O,inactive
3,CN1CCN(C2=Nc3cc(Cl)ccc3Nc3ccccc32)CC1,inactive
4,COc1cc2nc(N(C)CCCNC(=O)C3CCCO3)nc(N)c2cc1OC (centres undefined),inactive
5,CC1(C)NC(=O)N(c2ccc([N+](=O)[O-])c(C(F)(F)F)c2)C1=O,inactive
6,CCCCNC(=O)NS(=O)(=O)c1ccc(C)cc1,inactive
7,Cc1[nH]c(=O)c(C#N)cc1-c1ccncc1,inactive
8,Nc1nc2c(ncn2COCCO)c(=O)[nH]1,inactive
9,C[C@](N)(Cc1ccc(O)c(O)c1)C(=O)O,inactive
10,Fc1ccc([C@@H]2CCNC[C@H]2COc2ccc3c(c2)OCO3)cc1,inactive
11,CN(C)CCCN1c2ccccc2CCc2ccc(Cl)cc21,inactive
12,CCCC(CCC)C(=O)O,inactive
13,COc1ccc(Cl)cc1C(=O)NCCc1ccc(S(=O)(=O)NC(=O)NC2CCCCC2)cc1,inactive
14,O=C(NCCN1CCOCC1)c1ccc(Cl)cc1,inactive
15,CN[C@H]1CC[C@@H](c2ccc(Cl)c(Cl)c2)c2ccccc21,inactive
16,Cc1oncc1C(=O)Nc1ccc(C(F)(F)F)cc1,inactive
17,OCCN1CCN(CCCN2c3ccccc3Sc3ccc(Cl)cc32)CC1,inactive
